# Results reported in paper PMC11062922 (Nature Chemical Biology, 2023).
# Read-outs that look alike come from different tables or passages of the source.
# Tested on: PRKD2
# Details: read-out: apparent Kd, n = 1
substance,measurement,setting,value
Lestaurtinib,potency estimated from few doses,"compound concentrations:100 nM and 1000 nM (sheet 'Lestaurtinib' of Supplementary Table 1),run:Lestaurtinib_02364_R3,Plate:MR002",45.4 nM
same,potency estimated from few doses,"compound concentrations:100 nM and 1000 nM (sheet 'Lestaurtinib' of Supplementary Table 1),run:Lestaurtinib_02367_R2,Plate:MR003",43.5 nM
same,potency estimated from few doses,"compound concentrations:100 nM and 1000 nM (sheet 'Lestaurtinib' of Supplementary Table 1),run:Lestaurtinib_02367_R3,Plate:MR003",44.3 nM
same,potency estimated from few doses,"compound concentrations:100 nM and 1000 nM (sheet 'Lestaurtinib' of Supplementary Table 1),run:Lestaurtinib_02381_R1,Plate:MR004",50.1 nM
same,potency estimated from few doses,"compound concentrations:100 nM and 1000 nM (sheet 'Lestaurtinib' of Supplementary Table 1),run:Lestaurtinib_02381_R2,Plate:MR004",54.4 nM
same,potency estimated from few doses,"compound concentrations:100 nM and 1000 nM (sheet 'Lestaurtinib' of Supplementary Table 1),run:Lestaurtinib_02381_R3,Plate:MR004",41.5 nM
same,potency estimated from few doses,"compound concentrations:100 nM and 1000 nM (sheet 'Lestaurtinib' of Supplementary Table 1),run:Lestaurtinib_02407_R2,Plate:MR005",51.1 nM
same,potency estimated from few doses,"compound concentrations:100 nM and 1000 nM (sheet 'Lestaurtinib' of Supplementary Table 1),run:Lestaurtinib_02407_R3,Plate:MR005",45.8 nM
same,potency estimated from few doses,"compound concentrations:100 nM and 1000 nM (sheet 'Lestaurtinib' of Supplementary Table 1),run:Lestaurtinib_02422_R1,Plate:MR006",40.9 nM
same,potency estimated from few doses,"compound concentrations:100 nM and 1000 nM (sheet 'Lestaurtinib' of Supplementary Table 1),run:Lestaurtinib_02422_R2,Plate:MR006",24 nM
same,potency estimated from few doses,"compound concentrations:100 nM and 1000 nM (sheet 'Lestaurtinib' of Supplementary Table 1),run:Lestaurtinib_02422_R3,Plate:MR006",41 nM
same,potency estimated from few doses,"compound concentrations:100 nM and 1000 nM (sheet 'Lestaurtinib' of Supplementary Table 1),run:Lestaurtinib_02437_R1,Plate:MR007",45.2 nM
same,potency estimated from few doses,"compound concentrations:100 nM and 1000 nM (sheet 'Lestaurtinib' of Supplementary Table 1),run:Lestaurtinib_02437_R2,Plate:MR007",74.6 nM
same,potency estimated from few doses,"compound concentrations:100 nM and 1000 nM (sheet 'Lestaurtinib' of Supplementary Table 1),run:Lestaurtinib_02437_R3,Plate:MR007",3.14 nM
same,potency estimated from few doses,"compound concentrations:100 nM and 1000 nM (sheet 'Lestaurtinib' of Supplementary Table 1),run:Lestaurtinib_02438_R1,Plate:MR008",45.4 nM
same,potency estimated from few doses,"compound concentrations:100 nM and 1000 nM (sheet 'Lestaurtinib' of Supplementary Table 1),run:Lestaurtinib_02438_R2,Plate:MR008",51 nM
same,potency estimated from few doses,"compound concentrations:100 nM and 1000 nM (sheet 'Lestaurtinib' of Supplementary Table 1),run:Lestaurtinib_02438_R3,Plate:MR008",31.7 nM
same,potency estimated from few doses,"compound concentrations:100 nM and 1000 nM (sheet 'Lestaurtinib' of Supplementary Table 1),run:Lestaurtinib_02443_R2,Plate:MR009",43.2 nM
same,potency estimated from few doses,"compound concentrations:100 nM and 1000 nM (sheet 'Lestaurtinib' of Supplementary Table 1),run:Lestaurtinib_02473_R3,Plate:MR010",38.9 nM
same,potency estimated from few doses,"compound concentrations:100 nM and 1000 nM (sheet 'Lestaurtinib' of Supplementary Table 1),run:Lestaurtinib_02482_R2,Plate:MR011",50.4 nM
same,potency estimated from few doses,"compound concentrations:100 nM and 1000 nM (sheet 'Lestaurtinib' of Supplementary Table 1),run:Lestaurtinib_02482_R3,Plate:MR011",42.2 nM
same,potency estimated from few doses,"compound concentrations:100 nM and 1000 nM (sheet 'Lestaurtinib' of Supplementary Table 1),run:Lestaurtinib_02487_R2,Plate:MR012",40.1 nM
same,potency estimated from few doses,"compound concentrations:100 nM and 1000 nM (sheet 'Lestaurtinib' of Supplementary Table 1),run:Lestaurtinib_02487_R3,Plate:MR012",67.4 nM
same,potency estimated from few doses,"compound concentrations:100 nM and 1000 nM (sheet 'Lestaurtinib' of Supplementary Table 1),run:Lestaurtinib_02496_R1,Plate:MR013",47.4 nM
same,potency estimated from few doses,"compound concentrations:100 nM and 1000 nM (sheet 'Lestaurtinib' of Supplementary Table 1),run:Lestaurtinib_02496_R2,Plate:MR013",58.1 nM
same,potency estimated from few doses,"compound concentrations:100 nM and 1000 nM (sheet 'Lestaurtinib' of Supplementary Table 1),run:Lestaurtinib_02496_R3,Plate:MR013",50.5 nM
same,potency estimated from few doses,"compound concentrations:100 nM and 1000 nM (sheet 'Lestaurtinib' of Supplementary Table 1),run:Lestaurtinib_02566_R1,Plate:MR014",67.2 nM
same,potency estimated from few doses,"compound concentrations:100 nM and 1000 nM (sheet 'Lestaurtinib' of Supplementary Table 1),run:Lestaurtinib_02566_R2,Plate:MR014",39.4 nM
same,potency estimated from few doses,"compound concentrations:100 nM and 1000 nM (sheet 'Lestaurtinib' of Supplementary Table 1),run:Lestaurtinib_02566_R3,Plate:MR014",46.5 nM
same,potency estimated from few doses,"compound concentrations:100 nM and 1000 nM (sheet 'Lestaurtinib' of Supplementary Table 1),run:Lestaurtinib_02572_R1,Plate:MR015",38.1 nM
same,potency estimated from few doses,"compound concentrations:100 nM and 1000 nM (sheet 'Lestaurtinib' of Supplementary Table 1),run:Lestaurtinib_02572_R2,Plate:MR015",52 nM
same,potency estimated from few doses,"compound concentrations:100 nM and 1000 nM (sheet 'Lestaurtinib' of Supplementary Table 1),run:Lestaurtinib_02572_R3,Plate:MR015",82.5 nM
same,potency estimated from few doses,"compound concentrations:100 nM and 1000 nM (sheet 'Lestaurtinib' of Supplementary Table 1),run:Lestaurtinib_02577_R3,Plate:MR016",35.8 nM
same,potency estimated from few doses,"compound concentrations:100 nM and 1000 nM (sheet 'Lestaurtinib' of Supplementary Table 1),run:Lestaurtinib_02584_R1,Plate:MR017",50.7 nM
same,potency estimated from few doses,"compound concentrations:100 nM and 1000 nM (sheet 'Lestaurtinib' of Supplementary Table 1),run:Lestaurtinib_02584_R3,Plate:MR017",33 nM
same,potency estimated from few doses,"compound concentrations:100 nM and 1000 nM (sheet 'Lestaurtinib' of Supplementary Table 1),run:Lestaurtinib_02601_R2,Plate:MR018",54.7 nM
same,potency estimated from few doses,"compound concentrations:100 nM and 1000 nM (sheet 'Lestaurtinib' of Supplementary Table 1),run:Lestaurtinib_02601_R3,Plate:MR018",50.7 nM
same,potency estimated from few doses,"compound concentrations:100 nM and 1000 nM (sheet 'Lestaurtinib' of Supplementary Table 1),run:Lestaurtinib_02606_R1,Plate:MR019",41.7 nM
same,potency estimated from few doses,"compound concentrations:100 nM and 1000 nM (sheet 'Lestaurtinib' of Supplementary Table 1),run:Lestaurtinib_02624_R1,Plate:MR020",52.8 nM
same,potency estimated from few doses,"compound concentrations:100 nM and 1000 nM (sheet 'Lestaurtinib' of Supplementary Table 1),run:Lestaurtinib_02624_R3,Plate:MR020",37.9 nM
same,potency estimated from few doses,"compound concentrations:100 nM and 1000 nM (sheet 'Lestaurtinib' of Supplementary Table 1),run:Lestaurtinib_02724_R1,Plate:MR021",39.4 nM
same,potency estimated from few doses,"compound concentrations:100 nM and 1000 nM (sheet 'Lestaurtinib' of Supplementary Table 1),run:Lestaurtinib_02724_R2,Plate:MR021",50.8 nM
same,potency estimated from few doses,"compound concentrations:100 nM and 1000 nM (sheet 'Lestaurtinib' of Supplementary Table 1),run:Lestaurtinib_02724_R3,Plate:MR021",44.7 nM
